Source: PubChem BioAssay (National Center for Advancing Translational Sciences (NCATS))
This excerpt belongs to a sample that is enriched for hits.
IL-1B inflam inh: blocks inflammasome-driven IL-1 beta release. THP-1 LPS/ATP IL-1B secretion, AlphaLISA, 16 h; active compounds read low. activity change, % at 57.5 µM. 360,000 tested, 4.7% active; in the data active means activity change below about -50%; inconclusive means mostly about -30% to -49%
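THP-1 cells pretreated 1 hr with compounds (up to 57.5 uM final), then stimulated with LPS (250 ng/mL final) plus ATP (1.25 mM final); secreted IL-1B measured by AlphaLISA after 16 hr, decreased signal indicating inhibition.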
HT1080-NT tox: kills 2HG-producing HT-1080-NT fibrosarcoma cells | HT-1080-NT fibrosarcoma viability, CellTiter-Glo ATP luminescence, 48 h | Potency, µM (series often up to 46.1 µM), inactives show top-dose activity, negative = less viability, most hits filed as cytotoxic | 360,000 tested, 1.6% active;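 further: NT is the 2HG producing partner of a matched IDH1 knockdown line; potency means the concentration at half of the fitted maximal effect; 0% = DMSO-treated cells and -100% = media-only wells without cells; nearly all actives have a fitted effect of over 55% in size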
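Read-out is CellTiter-Glo luminescence after 10 minutes at room temperature, following 48 hours' compound treatment of HT-1080-NT cells (750 cells/well, RPMI, 5% FBS, 37 degrees C).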
HT1080 IDH1KD tx: HT-1080 IDH1 knockdown cell toxicity (counter line) | HT-1080 IDH1 knockdown viability, ATP luminescence, 48 h | Potency, µM (highest dose often 46.1 µM), for the others: top-dose activity, negative = toxicity, actives largely listed as cytotoxic | 360,000 tested, 2% active;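 further: potency means the concentration at half of the fitted maximal effect; 0% = DMSO wells and -100% = cell-free medium wells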
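% activity derives from luminescence (CellTiter-Glo), normalised to DMSO and no-cell wells. HT-1080-IDH1KD cells, 750/well, had 48 h compound exposure at 37 °C.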
DT40 TDP1 CPT: DT40-hTDP1 cell growth loss with CPT; Potency, µM (highest dose often 46.2 µM), for inactives: at the top dose activity change, negative = growth inhibition, actives largely listed as inhibitors; 420,000 tested, 12% active; chicken DT40 Tdp1-/-;hTDP1 cells + 20 nM CPT, ATP luminescence, 48 h; further: potency means the concentration at half of the fitted maximal effect; nearly all actives have a fitted effect of over 55% in size
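Cell growth measured by CellTiter-Glo luminescence after a minimum 48 h, 37 C compound exposure with 20 nM CPT in Tdp1-knockout DT40 cells stably expressing hTDP1, seeded 400/well; qHTS titration format.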
12-LOX inh: blocks human arachidonate 12S-lipoxygenase; purified 12hLO, xylenol orange hydroperoxide absorbance; Potency, µM (series often up to 108 µM), for the others: top-dose activity change, negative = inhibition, hits mostly inhibitors; 580,000 tested, 1.1% active; AID 1671190; further: potency means the concentration at half of the fitted maximal effect
Target sequence (P18054 whole entry, looked up): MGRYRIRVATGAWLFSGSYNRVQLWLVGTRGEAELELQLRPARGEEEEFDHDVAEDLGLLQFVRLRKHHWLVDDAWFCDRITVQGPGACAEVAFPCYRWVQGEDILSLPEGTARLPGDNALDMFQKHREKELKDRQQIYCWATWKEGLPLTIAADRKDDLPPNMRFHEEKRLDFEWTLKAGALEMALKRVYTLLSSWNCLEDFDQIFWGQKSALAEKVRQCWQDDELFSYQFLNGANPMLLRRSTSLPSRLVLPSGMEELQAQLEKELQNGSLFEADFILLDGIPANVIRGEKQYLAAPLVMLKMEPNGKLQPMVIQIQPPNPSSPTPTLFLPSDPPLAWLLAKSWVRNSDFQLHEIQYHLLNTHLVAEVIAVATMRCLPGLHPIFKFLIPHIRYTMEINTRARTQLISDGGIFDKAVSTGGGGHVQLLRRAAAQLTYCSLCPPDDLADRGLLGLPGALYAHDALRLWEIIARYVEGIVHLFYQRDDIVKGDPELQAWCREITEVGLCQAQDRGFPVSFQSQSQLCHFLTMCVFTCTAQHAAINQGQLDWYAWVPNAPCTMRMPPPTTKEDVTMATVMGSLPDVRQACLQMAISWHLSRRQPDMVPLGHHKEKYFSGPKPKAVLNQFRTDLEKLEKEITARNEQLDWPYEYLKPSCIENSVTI
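Purified human 12hLO (150 nM final) in 25 mM Hepes, 0.01% Triton X-100, pH 7.0 was preincubated 15 min at room temperature with compound. Then 40 uM arachidonic acid was added, 30 min. Hydroperoxide was read by Fe-XO absorbance ratio 573/405 nm.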
TDP1 cell noCPT: qHTS for Inhibitors of human tyrosyl-DNA phosphodiesterase 1 (TDP1): qHTS in cells in absence of CPT; AID 686978, 2013; 420,000 tested, 15% active; DT40 Tdp1-/- hTDP1 cells, no CPT, ATP luminescence, 48 h; Potency, µM (top dose mostly 46.2 µM), for inactives: at the top dose activity change, negative = growth inhibition, actives largely listed as inhibitors; further: potency means the concentration at half of the fitted maximal effect; nearly all actives have a fitted effect of over 55% in size
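No-CPT arm: Tdp1-/-;hTDP1 DT40 cells (400/well) plus compounds, incubated ≥48 hr at 37 °C. Readout CellTiter-Glo luminescence.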
* marks the source's active call; other numbers are inactive results; u = inconclusive; x = not tested or not shown; [ ] = another dose, or the depositor's remark. Unless noted, the call rests on the fitted dose curve; in most records, active means well fitted curve in the direction sought with a large enough effect; inconclusive means small, poorly fitted or top-dose-only effect, or another doubt; inactive means no such curve, though single readings can be large; an effect the other way counts as inactive or inconclusive. Unless noted, on the % scale 0 is the no-effect control and ±100 the full control effect.

SMILES	IL-1B inflam inh	HT1080-NT tox	HT1080 IDH1KD tx	DT40 TDP1 CPT	12-LOX inh	TDP1 cell noCPT
C=C(C)COc1cc(C)cc2oc(=O)c(CC(=O)Nc3nc(CC(=O)O)cs3)c(C)c12	x	x	x	x	-15%	x
COc1cc(/C=N/n2cnc3scc(-c4cccs4)c3c2=O)cc(OC)c1OC	36	u	u	4.6µM*	0%	2.9µM*
COc1ccc(-c2c(C#Cc3ccsc3)c3ccccc3n2C)cc1	21	-12%	-1%	21µM*	-29%	23µM*
CCN(C)C(=O)Cn1c(Cc2ccccc2)nn(-c2ccccc2OC)c1=O	x	x	x	x	-27%	x
CCN(Cc1ccncc1)C(=O)c1cc(COc2c(C)cccc2C)on1	u	-7%	-1%	12µM*	4%	u
Cn1cc(CN2CCCC(C(=O)Nc3cccc(-n4cccn4)c3)C2)cn1 (centres undefined)	3	-7%	0%	1%	6%	26%
O=C1CCCC2=C1C1(CCCC1)N=C(Nc1nc3ccccc3s1)N2	17	10%	12%	u	12%	u
CCOc1ccc(NC(=O)CCc2c(C)nc3c4c(C)cc(C)nc4nn3c2C)cc1	x	x	x	8%	0%	-12%
COc1ccccc1Nc1sc(C(=O)c2ccc(Br)cc2)c(N)c1C(N)=O	x	x	x	x	-34%	x
O=C(ONC(=O)C1C2C=CC(C2)C1C(=O)NOC(=O)c1ccccc1)c1ccccc1 (centres undefined)	-16	-16%	u	3.3µM*	0%	2.9µM*
Cc1nonc1OCCN1CCN(c2ccccc2[N+](=O)[O-])CC1	0	15%	4%	-8%	-20%	u
CCCOc1ccc(F)cc1-c1cc(C(=O)NCc2ccccc2)[nH]n1	u	-4%	-2%	u	1%	u
O=C(Nc1cc(S(=O)(=O)N2CCCCC2)ccc1Cl)c1ccccc1NS(=O)(=O)c1ccc(F)cc1	-22	0.58µM*	u	5.2µM*	u	2.6µM*
CCCOc1ccc(F)cc1-c1cc(C(=O)NCc2cccc(Cl)c2)[nH]n1	-16	-24%	u	23µM*	-35%	u
Cc1cccc(C)c1OCc1cc(C(=O)N2CCN(c3ccc(F)cc3)CC2)no1	-51*	-4%	-15%	u	7%	-24%
Cc1ccc(-c2nc3ccc(C)cn3c2Cc2ccccc2C(F)(F)F)cc1	-28	u	u	29µM*	u	u
CCCC(=O)Nc1ccc(CNCc2c(C)cc(C)cc2C)cc1	x	x	x	x	11%	x
CC(=O)N1CCc2nc3sc(C(=O)c4ccc(F)cc4)c(N)c3c(C(F)(F)F)c2C1	x	x	x	u	-5%	21µM*
CN(C)C[C@@H]1CN(c2ncccn2)C[C@H]1NS(=O)(=O)c1ccc(C#N)cc1	x	x	x	x	-7%	x
Cc1cccc(Cn2c(=O)n(-c3cc(C)cc(C)c3)c(=O)c3oc4ccccc4c32)c1	x	x	x	8.2µM*	0%	12µM*
CC1(C)CC(C)(c2ccc(O)cc2O)N(c2ccc3ccccc3c2)C(=S)N1 (centres undefined)	-12	-23%	-23%	u	18µM*	u
CC(C)c1nc2c(c(-c3ccc(O)cc3)n1)CN([S+](=O)([O-])c1ccccc1)CC2	x	x	x	x	-4%	x
Cc1ccc(-c2nc(NC(=O)CSc3cc(C)c4ccccc4n3)ns2)cc1	51	3%	14%	13µM*	4%	16µM*
COc1cccc(-c2csc(N3CCN(C(=S)Nc4cccc(C)c4)CC3)n2)c1	u	-22%	-14%	-29%	-30%	u
Cc1cc(C(=O)N2CCCCCC2)sc1C	x	x	x	x	5%	x
SMILES	IL-1B inflam inh	HT1080-NT tox	HT1080 IDH1KD tx	DT40 TDP1 CPT	12-LOX inh	TDP1 cell noCPT
Cc1ccc(S(=O)(=O)N2CCN(c3nc(N(C)c4cc(Cl)ccc4O)nc4ccccc34)CC2)cc1	x	8%	10%	u	x	u
CN(CC1CCCN(CCc2cccc(C(F)(F)F)c2)C1)C(=O)c1ccc2[nH]ccc2c1 (centres undefined)	x	x	x	x	3%	x
CCCCCCCNC(=O)C1(CC2CC(c3cccc(Br)c3)=NO2)CCN(C(=O)C2(C)CC2)CC1 (centres undefined)	-59*	-16%	-16%	16µM*	-4%	16µM*
CN1CCCCCCN(CC2CCCCC2)[C@H]2CCC[C@H]2C1=O	x	x	x	x	57%	x
Cc1ccc(-n2ncc(C(=O)NC3CCCCC3)c2N)cc1	x	x	x	x	-24%	x
Cc1ccc(C(=O)CC(=O)COc2ccc(Cl)cc2)cc1	0	u	u	u	u	15µM*
O=C(OCc1nc2ccccc2o1)c1cccc(S(=O)(=O)N2CCCCCC2)c1	x	x	x	x	-7%	x
CC1CCCN(S(=O)(=O)c2cc(C(=O)OCc3nc4ccccc4o3)ccc2Cl)C1 (centres undefined)	x	x	x	x	-7%	x
O=C(O)/C=C/c1csc2ccccc12	x	x	x	x	11%	x
CCOC(=O)CCn1c(=O)c2c(nc(Br)n2Cc2ccccc2)n(C)c1=O	12	-3%	-1%	-15%	-1%	-51%
O=c1c2ccccc2nc(COc2ccccc2)n1/N=C/c1ccco1	u	-3%	-1%	u	-10%	15µM*
CCCN(C(=O)COc1ccc2c(C)cc(=O)oc2c1C)C1CCS(=O)(=O)C1 (centres undefined)	x	x	x	x	26%	x
O=C(NCCc1ccc(Cl)cc1)c1ccc(Cn2c(=O)c3cccn3c3cccnc32)cc1	x	x	x	u	-4%	15µM*
Cc1ccc(C(=O)N2CCCCCCNC(=O)CC2)s1	x	x	x	x	20%	x
Cc1ccccc1OCC(=O)NCC(c1ccc(Cl)cc1)N1CCOCC1 (centres undefined)	x	x	x	21µM*	4%	16µM*
CCOc1ccc(CNc2ccc3c(c2)ncn3C(C)(C)C)cc1	2	-1%	-4%	u	-15%	21µM*
S=C(NCc1ccco1)Nc1cc(Cl)c(Cl)cc1Cl	-52*	u	u	u	u	u
CCCOc1ccc(-c2nc3ccc4ccccc4c3c3c2CCC3)cc1	x	x	x	x	-1%	x
Cc1ccc(-c2ccc(/C=C(\C#N)c3ccccc3)o2)cc1	x	x	x	x	3%	x
CCOc1ccc(/C=C2\SC(=S)N(CCC(=O)N(CCO)c3ccccc3)C2=O)cc1	-81*	u	u	u	11%	u
CC(C)Oc1cccc(C(=O)C2CCCN(Cc3cnc(N4CCCC4)s3)C2)c1 (centres undefined)	u	-24%	-21%	u	-1%	u
